Records with an inconclusive call do not appear. Where a call stands in place of a potency, no number is given. Calls of active or inactive are those of the source. The call rests on the fitted dose curve; in most records, active means well fitted cell-killing curve with a large enough effect; inconclusive means small, poorly fitted or top-dose-only effect; inactive means flat fitted curve, though single readings scatter.
assay: Cell Viability - LYMP2-016 (AID 984); details: LYMP2-016 lymphoblastoid cell viability, qHTS; series mostly up to 92.2 µM; further: nearly all actives have a fitted effect of over 55% in size
Source text: NIH Chemical Genomics Center [NCGC]
NIH Molecular Libraries Screening Centers Network [MLSCN]
National Institutes of Environmental Health Sciences [NIEHS]
National Toxicology Program [NTP]
We have developed a 1536-well cell-based assay for quantitative high throughput screening (qHTS) against a number of cell lines to determine in vitro cytotoxicity of small molecules. This particular assay uses a human lymphoblastoid cell line (LYMP2-016) purchased from Coriell Institute for Medical Research.
NCGC Assay Protocol Summary:
The CellTiter-Glo luminescent cell viability assay (Promega) is a homogeneous method to measure the number of viable cells in culture. The end point readout of this assay is based on quantitation of intracellular ATP, an indicator of metabolic activity, using the luciferase reaction. Luciferase catalyzes the oxidation of beetle Luciferin to oxyluciferin and light in the presence of ATP. The luminescent signal is proportional to amount of ATP present.
Using the CellTiter-Glo luminescent cell viability assay, the amount of cellular ATP was measured in the lymphoblastoid cell line with complete culture medium following compound treatment for 24 hours. The assay was performed in opaque white Kalypsys 1536-well plates. In the screen, tetraoctylammonium bromide was used as positive control. Library compounds were measured for their ability to cause acute toxicity in the cell line, as reflected by a decrease in intracellular ATP levels, in a concentration-dependent manner. […] AC50 values were determined from concentration-response data modeled with the standard Hill equation.
qHTS protocol for CellTiter Glo lymphoblastoid cellular assay
[Step] [Parameter] [Value] [Description]
1. Reagent; 5 uL; 2500 lymphoblastoid cells/well
2. Time; 5 hr; 37 C incubation
4. Controls; 23 nL; Tetraoctylammonium bromide 6.4pM to 92 uM
5. Time; 24 hr; 37 C incubation
6. Reagent; 5 uL; CellTiter Glo reagent
7. Time; 30 min; Room Temperature
8. Detection; Luminescence; Viewlux plate reader
Keywords: cell viability, cytotoxicity, lymphoblastoid cell line, luminescence, NTPHTS, NTPHTS_NCGC, NIEHS, DSSTox, MLSMR, MLSCN, NIH Roadmap, qHTS, NCGC
Potency means the concentration at half of the fitted maximal effect.

Row | Structure (SMILES) | Potency
1 | CC(=O)OC1CC(C)OC(C)O1 (stereo not given) | inactive
2 | CN(C)c1ccc(Cc2ccc(N(C)C)cc2)cc1 | inactive
3 | O=C(O)c1ccc([N+](=O)[O-])cc1 | inactive
4 | OCC(CBr)(CBr)CBr | inactive
5 | C=CC(C)(O)CCCC(C)CCCC(C)CCCC(C)C (stereo not given) | inactive
6 | CCCCC(CC)COCCCN (stereo not given) | inactive
7 | S=C(NC1CCCCC1)NC1CCCCC1 | inactive
8 | c1c[nH]cn1 | inactive
9 | Oc1ccc2c(c1)OCO2 | inactive
10 | CCNC(=S)NCC | inactive
11 | Cc1c2ccccc2c(C)c2c1ccc1ccccc12 | inactive
12 | CCOc1ccc2nc(N)sc2c1 | inactive
13 | CCCC(=O)OC(=O)CCC | inactive
14 | c1ccc(SCCSc2ccccc2)cc1 | inactive
15 | Nc1cc([N+](=O)[O-])ccc1O | inactive
16 | CC/C=C/C/C=C/C/C=C/CCCCCCCC(=O)OCC | 39.8 µM (active)
17 | C=CC(=O)OCCCCCCOC(=O)C=C | 39.8 µM (active)
18 | O=[N+]([O-])c1ccccc1Nc1ccccc1 | inactive
19 | C=Cc1cccc(C)c1 | inactive
20 | CC(=O)c1ccc(Cl)c(Cl)c1Cl | inactive

Row | Structure (SMILES) | Potency
21 | NC(=O)Nc1nc2ccccc2[nH]1 | inactive
22 | CCC(Cl)CC(Cl)C(Cl)C(Cl)C(Cl)C(C)Cl (stereo not given) | inactive
23 | Cc1ccc(C(=O)O)cc1[N+](=O)[O-] | inactive
24 | COc1ccc(C(=O)Nc2ccccc2)cc1[N+](=O)[O-] | inactive
25 | CCCCCCc1ccc(-c2ccc(C#N)cc2)cc1 | inactive
26 | Brc1cc(Br)c(Oc2cc(Br)c(Br)cc2Br)cc1Br | inactive
27 | O=C(O)c1cc(N=Nc2ccc([N+](=O)[O-])cc2)ccc1O | inactive
28 | Brc1ccc(-c2ccccc2)cc1 | inactive
29 | COc1cc(-c2ccc(N=C=O)c(OC)c2)ccc1N=C=O | inactive
30 | Nc1cnn([C@@H]2O[C@H](CO)[C@@H](O)[C@H]2O)c(=O)n1 | inactive
31 | O=C(O)/C=C/c1ccc(/C=C/C(=O)O)cc1 | inactive
32 | c1ccc2c(c1)ccc1ccccc12 | inactive
33 | O=[N+]([O-])c1cc(Cl)c(Cl)c(Cl)c1Cl | inactive
34 | C=CC1CO1 (stereo not given) | inactive
35 | Brc1cc(Oc2cc(Br)c(Br)c(Br)c2Br)c(Br)c(Br)c1Br | inactive
36 | COc1ccc([N+](=O)[O-])cc1N | inactive
37 | Cc1ccc2ccc3cccc4ccc1c2c34 | inactive
38 | CCN(CC)c1ccc2c(C)cc(=O)oc2c1 | inactive
39 | Nc1ccc(-c2ccc(N)c(O)c2)cc1O | inactive
40 | N=C1C=CC(=C(c2ccc(N)cc2)c2ccc(N)cc2)C=C1 | 7.94 µM (active)

— PubChem BioAssay (NCATS)
